Source: PubChem BioAssay
VLA-4 inh = inhibition in a human VLA-4 binding assay. P13612. VLA-4 expressing cells, ligand binding flow cytometry. inhibition, % (about 7 µM as worked out from the volumes in the protocol). 330,000 tested, 0.2% active. AID 2557; in the data active = inhibition above about 50%
Rev-erbA mod = Rev-erb alpha (human) modulation | P20393 | activity, % at 10 µM | 370,000 tested, 0.79% active | Rev-erbα–FITC-DNA binding, fluorescence polarization, 90 min;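 active = activity above about 14%, limit read from the data; passing the limit was not always enough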
PG9 binder = small molecules binding HIV-1 gp120 antibody PG9; TR-FRET gp120-PG9 antibody binding; inhibition, % at 6.7 µM; 360,000 tested, 0.43% active; AID 624416; in the data active = inhibition above about 8.5%
Exocytosis inh = lytic granule exocytosis inhibition | 360,000 tested, 0.66% active | inhibition, % at 10 µM | TALL-104 LAMP-1 surface exposure, flow cytometry; cells stimulated with thapsigargin and PMA;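 active = inhibition above about 55%, limit read from the data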
ABCB6 inh 2 = blocks the human ABCB6 transporter. Q9NP58. AID 602162. K562-ABCB6 porphyrin accumulation, flow cytometry, 1 h; hits give low values. 360,000 tested, 0.19% active. fluorescence ratio to DMSO, % at 10 µM;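 active = fluorescence ratio to DMSO below 75%, the collection mean minus 3 SD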;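 also: signal is porphyrin accumulated inside mitochondria; lower ratio means ABCB6 inhibition with less porphyrin fluorescence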
VLA-4 mod pick = human VLA-4 allosteric modulation in cherry picked compounds; U937 cells, HUTS-21 LIBS mAb binding, flow cytometry; LDV ligand present at threefold Kd; shares compounds with VLA-4 inh; 1,300 tested, 2% active; AID 2813; inhibition, % at 6.7 µM; in the data active = inhibition above about 40%
Large screens that a line does not name were inactive (follow-up assays come after a bar, where shown). Most compounds without a hit are left out; they make up all but 2% or so of the library.

O=C(Nc1cccc(Cl)c1)Nc1ccccc1C(=O)O	none | VLA-4 mod pick inactive
Cc1cccn2c(=O)c3cc(C(=O)O)n(C)c3nc12	none
CCOC(=O)C1CSCCS(=O)(=O)N1Cc1ccccc1C (stereo not drawn)	none (no result: VLA-4 inh, Exocytosis inh, ABCB6 inh 2)
CCCCNC(=O)C[C@H]1C[C@@]2(C(=O)OC)C(=C[C@H](C(C)(C)C)O[C@@H]2C)N(Cc2ccc(Cl)cc2Cl)C1=O	none (no result: VLA-4 inh, PG9 binder, Exocytosis inh, ABCB6 inh 2)
S=C(NCCCc1ccccc1)Nc1ccccc1Cl	VLA-4 inh 49.6 | VLA-4 mod pick inactive
CC(C)(N[C@@H](Cc1c[nH]c2ccccc12)C(=O)NCCc1c[nH]c2ccccc12)C(=O)NC1CCCCC1	none (no result: VLA-4 inh, PG9 binder, Exocytosis inh, ABCB6 inh 2)
CC1(C(=O)NS(=O)(=O)c2ccc(C#N)cc2)CCN1C(=O)CC1CC1 (stereo not drawn)	none (no result: VLA-4 inh)
CN1CCCN(C(=O)C2CCN(c3ncnc4c3sc3cccc(F)c34)CC2)CC1	none (no result: VLA-4 inh, PG9 binder, Exocytosis inh, ABCB6 inh 2)
CCOC(=O)c1cnc2cc(-c3ccc(C)cc3)nn2c1C	none (no result: VLA-4 inh)
COC(=O)Nc1ccc(S(=O)(=O)N2CCCc3cccc(O)c32)cc1	none
COc1ccccc1N1CCN(Cc2nc(-c3ccc(F)cc3)oc2C)CC1	VLA-4 inh 52 | VLA-4 mod pick inactive
CC(=O)Nc1cccc(NC(=O)CSc2nc(C3CC3)nc3ccccc23)c1	none
Cc1nc(SCC(=O)Nc2cc(C)on2)c2c(=O)n(C)c(=O)n(C)c2n1	none
O=C(Nc1ccc(Cl)c(Cl)c1)OCc1cnc(Cl)s1	none | VLA-4 mod pick inactive
COCCN(Cc1cc2cc3c(cc2nc1Cl)OCO3)C(=O)Nc1ccc(F)cc1	none (no result: Rev-erbA mod)
CC(C)CC(CCOCCO)NC(=O)OCc1ccccc1[N+](=O)[O-] (stereo not drawn)	none (no result: VLA-4 inh, PG9 binder, Exocytosis inh, ABCB6 inh 2)
O=C(OC12CCCN(C1)/C(=C/c1ccncc1)C2)c1ccccc1 (stereo not drawn)	none (no result: VLA-4 inh, PG9 binder, Exocytosis inh, ABCB6 inh 2)
COC(=O)[C@]12CCCCC=C1N(Cc1ccc(OC)cc1)C(=O)[C@@H]2CC(=O)NCC1CCCCC1	none (no result: VLA-4 inh, PG9 binder, Exocytosis inh, ABCB6 inh 2)
COc1ccc(-c2c(C)nc3c(-c4ccccn4)cnn3c2N)cc1	none
Cc1ccc(-c2nn3c(C)nnc3c3ccccc23)cc1S(=O)(=O)N1CCN(CCO)CC1	none | VLA-4 mod pick inactive
CCCS(=O)(=O)N1CCC(C(=O)NC2CCC(C)CC2)CC1 (stereo not drawn)	VLA-4 inh 93 | VLA-4 mod pick inactive
O=C1NCC(=O)N2CCC[C@@H]12	VLA-4 inh 53.5 | VLA-4 mod pick inactive
CCn1c(-c2ccc(-c3ccccc3)cc2)c[nH]c1=S	VLA-4 inh 93 (no result: ABCB6 inh 2) | VLA-4 mod pick inactive
O=C1C(=O)N(Cc2ccc(-c3ccc(F)nc3)cc2)c2ccc(OC(F)(F)F)cc21	none (no result: VLA-4 inh, PG9 binder, Exocytosis inh, ABCB6 inh 2)
CC(C)CCn1c(C(C)O)nc2ccccc21 (stereo not drawn)	VLA-4 inh 86.7 | VLA-4 mod pick inactive
COc1ccc(N)cc1S(=O)(=O)Nc1ccccc1Cl	none | VLA-4 mod pick inactive
O=C(Nc1ccc(Cl)c(Cl)c1)OCc1cncs1	none | VLA-4 mod pick inactive
CCO[C@@H]1OC(C(=O)Nc2ccccc2)=C[C@H](C)[C@H]1CCCO	none | VLA-4 mod pick inactive
O=C(CNC(=O)c1ccc(-c2ccccc2)cc1)OCc1c(Cl)cccc1Cl	VLA-4 inh 53 | VLA-4 mod pick inactive
CCOC(=O)c1cccc(N/C=C/C(=O)c2ccc(OC)c(OC)c2)c1	none
COc1ccc(-c2sc3ccc(OC)cc3c2-c2ccc(OCCN3CCOCC3)cc2)cc1	none (no result: VLA-4 inh, Rev-erbA mod, PG9 binder) | VLA-4 mod pick inactive
COc1ccc2c(c1)[C@@H](NC(=O)c1ccncc1)[C@@H]1Cc3ccccc3[C@H]21	none (no result: VLA-4 inh, Exocytosis inh, ABCB6 inh 2)
CCOC(=O)c1ccccc1NC(=O)c1cn(-c2ccc(C)c(C)c2)c(=O)c2ccccc12	none
CCC(=O)NC(=S)Nc1ccccc1C(=O)NC1CCCCC1	none | VLA-4 mod pick inactive
c1ccc(-c2nn3cnnc3c3ccccc23)cc1	none | VLA-4 mod pick inactive
COc1cc2c(cc1NC(=O)CSc1nnc(-c3cccnc3)n1-c1ccc(Br)cc1)oc1ccccc12	none (no result: VLA-4 inh, PG9 binder, Exocytosis inh, ABCB6 inh 2)
O=C(CCNC(=O)c1ccccc1)Nc1ccc(F)c(Cl)c1	VLA-4 inh 54.1 | VLA-4 mod pick inactive
Cc1ccc(NC2c3ccccc3C(=O)N2c2cccnc2)cc1 (stereo not drawn)	none
CC[C@@H]1C=C(C(=O)O)[C@H](c2cccc(C)c2)N1S(=O)(=O)c1ccc(C)cc1	none | VLA-4 mod pick inactive
Cc1ccc(Nc2nc(N)nc(CN3CCN(c4ccccc4F)CC3)n2)cc1	none
C#C[C@]1(O)CC[C@H]2[C@@H]3CCc4cc(OC5CCCC5)ccc4[C@H]3CC[C@@]21C	VLA-4 inh 53.4 | VLA-4 mod pick inactive
COc1cccc(-c2sc3cc(OC)c(OC)cc3c2-c2ccc(OCCN3CCCCC3)cc2)c1	Exocytosis inh 61.9 (no result: VLA-4 inh, Rev-erbA mod, PG9 binder) | VLA-4 mod pick inactive
CCN1Cc2nnn(Cc3ccccc3)c2-c2ccccc2S1(=O)=O	none (no result: VLA-4 inh, PG9 binder, Exocytosis inh, ABCB6 inh 2)
Cc1cc(C(=O)NNCc2ccccc2)no1	VLA-4 inh 55.6 | VLA-4 mod pick inactive
CC(Nc1nc(-c2ccncc2)nc2ccccc12)c1ccccc1 (stereo not drawn)	none
COC(=O)[C@@H]1[C@@H](C#N)C2(c3ccccc3-c3ccccc32)N(c2ccc(Cl)cc2)N1C#N	VLA-4 inh 57.8 | VLA-4 mod pick inactive
COc1ccc2c(c1)NC(=O)CC(c1ccccc1)=N2	none
CC1=CC(c2ccccc2)=Nc2ccc(C)cc2N1	VLA-4 inh 66 | VLA-4 mod pick inactive
COc1ccccc1CNC(=O)CN(C)S(=O)(=O)c1ccc(F)cc1	none | VLA-4 mod pick inactive
Cc1ccc(-c2nc(-c3ccccc3)no2)cc1	VLA-4 inh 94.7 | VLA-4 mod pick inactive
O=C(Nc1ccc(Cl)cc1)c1ccco1	none
CC1CCC(NC(=O)N(CCCl)N=O)CC1 (stereo not drawn)	VLA-4 inh 64.7 | VLA-4 mod pick inactive
Nc1c(S(=O)(=O)c2ccccc2)c2nc3ccccc3nc2n1CCN1CCOCC1	none
COC(=O)Nc1ccc(S(=O)(=O)N2CCCc3ccccc32)cc1	VLA-4 inh 79 | VLA-4 mod pick inactive
COC(=O)c1ccsc1NC(=O)CN1C(=O)CCC1=O	VLA-4 inh 51.8 | VLA-4 mod pick inactive
CC12CN3CC(C)(CN(C1)C3c1cc(Br)ccc1O)C2=O (stereo not drawn)	none
COC(=O)c1sccc1NC(=O)Nc1ccccc1C	none | VLA-4 mod pick inactive
